For some of these results: Entries with a potency or affinity are not part of this list. Calls of active or inactive are those of the source. Unless noted, no rule for the calls is given here.
Legend:
[1] = antimalarial activity against Dd2 strain (AID 2302;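 active = growth inhibition above 50% at the single 2 µM test dose, taken to imply half-maximal potency below 2 µM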;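 also: 0% = DMSO untreated growth and 100% = chloroquine plus artemisinin killed control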); details: P. falciparum Dd2 in RBCs, LDH growth readout, 72 h; at 2 µM; active compounds read high
[2] = human hepatoma cell viability loss – ATP luminescence, cytotoxicity control for P. falciparum antimalarial project, primary screen (AID 2303;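 active = inhibition above 50%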;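 also: 0% = DMSO wells and 100% = digitonin-killed cells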); details: HepG2 viability, 24-48 h, at 10 µM, active compounds read high
[3] = molecular target: L-lactate dehydrogenase (Plasmodium falciparum (isolate CDC / Honduras)) (UniProt Q27743); assay: PfLDH activity inhibition – cell lysate, 3D7 strain, counter-screen for P. falciparum growth inhibition project (AID 2304);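 also: 0% = vehicle and 100% = reference inhibitor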; details: P. falciparum 3D7 crude extract, LDH APAD/NBT absorbance; at 2 µM; active compounds read high
Sequence of L-lactate dehydrogenase (Plasmodium falciparum (isolate CDC / Honduras)) (Q27743 whole entry, looked up): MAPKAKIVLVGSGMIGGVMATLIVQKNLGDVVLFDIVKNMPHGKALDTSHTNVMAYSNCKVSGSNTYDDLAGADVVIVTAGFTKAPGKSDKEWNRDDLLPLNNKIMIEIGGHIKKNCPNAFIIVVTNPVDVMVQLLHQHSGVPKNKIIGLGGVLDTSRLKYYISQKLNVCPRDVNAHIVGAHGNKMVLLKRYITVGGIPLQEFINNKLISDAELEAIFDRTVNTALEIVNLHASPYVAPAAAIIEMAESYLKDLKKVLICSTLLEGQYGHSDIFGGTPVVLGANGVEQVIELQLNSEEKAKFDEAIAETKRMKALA

[4] = inhibition of 3D7 malaria parasite growth – strain 3D7 (AID 2306);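 also: 0% = DMSO wells and 100% = chloroquine plus artemisinin control wells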; details: P. falciparum 3D7 erythrocytic growth, LDH absorbance, 72 h; at 2 µM; active compounds read high
[5] = molecular target: Calcium-dependent protein kinase 1 (Plasmodium falciparum (isolate 3D7)) (UniProt P62344); assay: PfCDPK1 kinase inhibitors, biochemical, TCAMS library (AID 1159585; cut-off not given, nearly all actives have IC50 up to about 0.98 µM;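 also: inhibitors leave more ATP so luminescence rises with inhibition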); details: recombinant PfCDPK1, Kinase-Glo ATP depletion luminescence
Sequence of Calcium-dependent protein kinase 1 (Plasmodium falciparum (isolate 3D7)) (P62344 whole entry, looked up): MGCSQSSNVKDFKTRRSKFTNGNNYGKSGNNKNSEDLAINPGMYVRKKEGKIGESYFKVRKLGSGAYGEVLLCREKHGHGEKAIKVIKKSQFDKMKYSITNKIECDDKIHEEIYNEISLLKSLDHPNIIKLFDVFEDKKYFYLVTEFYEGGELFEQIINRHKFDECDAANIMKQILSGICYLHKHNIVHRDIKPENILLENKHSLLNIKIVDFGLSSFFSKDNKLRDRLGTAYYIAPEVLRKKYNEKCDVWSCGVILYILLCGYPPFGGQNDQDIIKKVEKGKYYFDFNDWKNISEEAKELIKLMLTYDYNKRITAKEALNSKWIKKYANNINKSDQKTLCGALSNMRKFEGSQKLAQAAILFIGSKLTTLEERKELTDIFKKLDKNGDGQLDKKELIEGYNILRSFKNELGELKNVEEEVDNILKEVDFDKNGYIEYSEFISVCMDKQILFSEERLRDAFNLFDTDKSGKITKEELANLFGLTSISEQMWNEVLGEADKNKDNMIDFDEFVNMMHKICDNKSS

[6] = molecular target: Plasmodium falciparum protein kinase 6 (PK6, PF3D7_1337100) (UniProt Q8IDW1); assay: PfPK6 kinase inhibitors, biochemical, TCAMS library (AID 1159586); details: recombinant PfPK6, Kinase-Glo ATP depletion luminescence
Sequence of Plasmodium falciparum protein kinase 6 (PK6, PF3D7_1337100) (Q8IDW1 1-305): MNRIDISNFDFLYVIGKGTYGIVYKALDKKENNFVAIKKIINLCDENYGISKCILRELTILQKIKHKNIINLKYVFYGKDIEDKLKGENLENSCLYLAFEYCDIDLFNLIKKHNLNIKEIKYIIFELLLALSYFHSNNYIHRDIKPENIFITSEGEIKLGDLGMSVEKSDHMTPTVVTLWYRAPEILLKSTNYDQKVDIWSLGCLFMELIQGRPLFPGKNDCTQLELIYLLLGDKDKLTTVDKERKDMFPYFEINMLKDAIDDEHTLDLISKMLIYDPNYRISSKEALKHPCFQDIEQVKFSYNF

[7] = molecular target: Protein kinase 7 (PK7), Plasmodium falciparum 3D7 (PF3D7_0213400) (UniProt Q7YTF7); assay: inhibition of Plasmodium PK7 catalytic activity – biochemical, TCAMS antimalarial set, Kinase-Glo luminescence (AID 1159587); details: recombinant PfPK7, Kinase-Glo ATP depletion luminescence
Sequence of Protein kinase 7 (PK7), Plasmodium falciparum 3D7 (PF3D7_0213400) (Q7YTF7 1-343): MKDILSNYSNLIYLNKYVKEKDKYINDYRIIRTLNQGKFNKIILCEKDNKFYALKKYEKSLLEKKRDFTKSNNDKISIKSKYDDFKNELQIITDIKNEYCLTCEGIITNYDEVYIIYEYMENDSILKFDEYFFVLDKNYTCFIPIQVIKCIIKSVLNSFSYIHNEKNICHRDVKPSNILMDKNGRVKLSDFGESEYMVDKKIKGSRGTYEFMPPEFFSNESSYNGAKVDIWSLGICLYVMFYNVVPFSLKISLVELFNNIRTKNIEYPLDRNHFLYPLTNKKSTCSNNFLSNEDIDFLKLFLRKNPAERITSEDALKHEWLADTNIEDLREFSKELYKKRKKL

[8] = molecular target: Calcium-dependent protein kinase 4 (Plasmodium falciparum (isolate 3D7)) (UniProt Q8IBS5); assay: PfCDPK4 kinase inhibitors, biochemical, TCAMS library (AID 1159588; cut-off not given, nearly all actives have IC50 up to about 0.91 µM); details: recombinant PfCDPK4, Kinase-Glo ATP depletion luminescence
Sequence of Calcium-dependent protein kinase 4 (Plasmodium falciparum (isolate 3D7)) (Q8IBS5 whole entry, looked up): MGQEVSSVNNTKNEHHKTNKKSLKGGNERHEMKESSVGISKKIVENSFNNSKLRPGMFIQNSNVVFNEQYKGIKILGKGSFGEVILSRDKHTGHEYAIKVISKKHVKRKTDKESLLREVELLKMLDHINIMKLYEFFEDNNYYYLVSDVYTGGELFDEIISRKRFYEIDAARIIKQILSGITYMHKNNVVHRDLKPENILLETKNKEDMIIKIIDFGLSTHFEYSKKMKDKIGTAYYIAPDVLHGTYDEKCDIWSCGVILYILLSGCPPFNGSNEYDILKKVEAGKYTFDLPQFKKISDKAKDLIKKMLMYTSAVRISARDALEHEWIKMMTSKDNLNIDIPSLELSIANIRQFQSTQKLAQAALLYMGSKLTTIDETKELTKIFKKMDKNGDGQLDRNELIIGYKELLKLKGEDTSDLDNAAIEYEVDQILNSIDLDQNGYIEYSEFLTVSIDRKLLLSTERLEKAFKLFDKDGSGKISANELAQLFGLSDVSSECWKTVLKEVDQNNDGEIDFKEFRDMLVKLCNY

COc1cc2nc(N3CCC(CNC(=O)c4cccc5cccnc45)CC3)nc(N)c2cc1OC
inactive: growth inhibition [1] 33% | inhibition [2] 34% | inhibition [3] -2% | outcome [5] | outcome [6] | outcome [7] | outcome [8]
active: growth inhibition [4] 99%

CCOC(=O)c1ccc(NC(=O)Nc2ccc(-c3ccc(-c4nc5c(C)cccc5[nH]4)s3)cc2)cc1
active: growth inhibition [1] 100% | inhibition [2] 60% | growth inhibition [4] 101%
inactive: inhibition [3] -4% | outcome [5] | outcome [6] | outcome [7] | outcome [8]

CC(C)(C)c1ccc2nc(-c3ccc(C(=O)NC4CCN(Cc5ccccc5)CC4)s3)[nH]c2c1
active: growth inhibition [4] 91%
inactive: growth inhibition [1] 42% | inhibition [2] 24% | inhibition [3] 0% | outcome [5] | outcome [6] | outcome [7] | outcome [8]

O=C(Nc1cccc(-c2ccc(-c3nc4ccccc4[nH]3)cc2)c1)c1ccncc1
active: growth inhibition [1] 58% | growth inhibition [4] 100%
inactive: inhibition [2] 30% | inhibition [3] -1% | outcome [5] | outcome [6] | outcome [7] | outcome [8]

CCOC(=O)c1ccc(NC(=O)Nc2ccc(-c3ccc(-c4nc5ccc(C(F)(F)F)cc5[nH]4)cc3)cc2)cc1
active: growth inhibition [1] 52% | growth inhibition [4] 102%
inactive: inhibition [2] 20% | inhibition [3] -2% | outcome [5] | outcome [6] | outcome [7] | outcome [8]

CCC(CC)n1c(C)cc2c3c(N)nc(N)nc3ccc21
active: growth inhibition [1] 95% | inhibition [2] 61% | growth inhibition [4] 95%
inactive: inhibition [3] 1% | outcome [5] | outcome [6] | outcome [7] | outcome [8]

CN1C[C@@H](c2ccccc2)c2cc(O)c(CN3CCCCC3)cc2C[C@H]1Cc1ccccc1
active: growth inhibition [1] 99% | growth inhibition [4] 99%
inactive: inhibition [2] -6% | inhibition [3] -8% | outcome [5] | outcome [6] | outcome [7] | outcome [8]

CCOc1cc2ncnc(Nc3cc(Cl)c(Cl)c(Cl)c3)c2cc1OCC
active: growth inhibition [1] 98% | growth inhibition [4] 102%
inactive: inhibition [2] 11% | inhibition [3] -3% | outcome [5] | outcome [6] | outcome [7] | outcome [8]

O=C1CCCN1CCCNCc1ccc(-c2ccc(-c3nc4ccc(F)cc4[nH]3)cc2)cc1
inactive: inhibition [2] 16% | inhibition [3] -3% | outcome [5] | outcome [6] | outcome [7] | outcome [8]
active: growth inhibition [1] 99% | growth inhibition [4] 100%

CC(=O)NCCNc1cc(N2CCc3ncnc(Nc4ccc(OCc5c(F)cccc5F)c(Cl)c4)c3C2)ncn1
active: growth inhibition [1] 100% | inhibition [2] 55% | growth inhibition [4] 100%
inactive: inhibition [3] 4% | outcome [5] | outcome [6] | outcome [7] | outcome [8]

CN1CCN(Cc2ccc(OCc3cccc(COc4ccc(CN5CCN(C)CC5)cc4I)c3)c(I)c2)CC1
inactive: inhibition [3] 0% | outcome [5] | outcome [6] | outcome [7] | outcome [8]
active: growth inhibition [1] 69% | inhibition [2] 93% | growth inhibition [4] 92%

CC(C)(C)c1ccc(NC(=O)c2ccc(CN3CCCN(CC4CCCCC4)CC3)cc2)cc1
active: growth inhibition [1] 64% | inhibition [2] 54% | growth inhibition [4] 99%
inactive: inhibition [3] -1% | outcome [5] | outcome [6] | outcome [7] | outcome [8]

O=c1[nH]nc(-c2ccc(N3CCCC3)c([N+](=O)[O-])c2)c2ccccc12
active: growth inhibition [4] 100%
inactive: growth inhibition [1] 39% | inhibition [2] 2% | inhibition [3] -6% | outcome [5] | outcome [6] | outcome [7] | outcome [8]

CC(=O)Nc1ncc(C(=O)Nc2cccc(-c3ccc(-c4nc5c(C)cccc5[nH]4)cc3)c2)s1
inactive: inhibition [3] 3% | outcome [5] | outcome [6] | outcome [7] | outcome [8]
active: growth inhibition [1] 78% | inhibition [2] 69% | growth inhibition [4] 101%

Cc1ccccc1C1CCN(C2CCC(NC(=O)/C=C/c3cc(F)ccc3C(F)(F)F)CC2)CC1 (stereo not given)
active: inhibition [2] 90% | growth inhibition [4] 98%
inactive: growth inhibition [1] 25% | inhibition [3] 2% | outcome [5] | outcome [6] | outcome [7] | outcome [8]

COc1ccc(CCNC(=O)c2ccccc2O)cc1-c1ccc(C(C)(C)C)cc1
inactive: inhibition [2] 25% | inhibition [3] 0% | outcome [5] | outcome [6] | outcome [7] | outcome [8]
active: growth inhibition [1] 96% | growth inhibition [4] 95%

CC(C)COc1ccc(Cl)cc1Cc1ccc(-c2nc3c(F)cccc3[nH]2)o1
inactive: growth inhibition [1] 47% | inhibition [2] 15% | inhibition [3] -1% | outcome [5] | outcome [6] | outcome [7] | outcome [8]
active: growth inhibition [4] 98%

CCN(CC)CCN(Cc1ccc(-c2ccc(C(F)(F)F)cc2)cc1)C(=O)Cn1c(CCc2cc(F)cc(F)c2)nc(=O)c2ccccc21
inactive: inhibition [2] 30% | inhibition [3] 2% | outcome [5] | outcome [6] | outcome [7] | outcome [8]
active: growth inhibition [1] 80% | growth inhibition [4] 91%

COC(=O)c1cc(OC2CCOC2=O)cc2c1OC(C)(C)O2 (stereo not given)
inactive: growth inhibition [1] -1% | inhibition [2] 6% | inhibition [3] 2% | outcome [5] | outcome [6] | outcome [7] | outcome [8]
active: growth inhibition [4] 97%

CC(C)(C)c1ccc(NC(=O)c2cccc(CN3CCCN(CC4CCCCC4)CC3)c2)cc1
inactive: growth inhibition [1] 47% | inhibition [3] 1% | outcome [5] | outcome [6] | outcome [7] | outcome [8]
active: inhibition [2] 97% | growth inhibition [4] 93%

From PubChem BioAssay
